Results from PubChem BioAssay AID2673 (National Center for Advancing Translational Sciences (NCATS), 2010).
Results filed as inconclusive are left out. Entries that show only a call come without a potency. Active and inactive are the calls of the source. Calls come from the whole dose curve; as a rule, active = well fitted activation curve with a large enough effect; inconclusive = small, poorly fitted or top-dose-only effect; inactive = no such curve, though single readings can be large or run the other way.

assay: qHTS Multiplex Assay to Identify Dual Action Probes in a Cell Model of Huntington: Cytoprotection confirmation (ATP); details: PC12 HttQ103 induced, ATP luminescence 40 h; series mostly up to 46.1 µM
Summary of the method: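 Cell survival measured by luminescent ATP content (ATPlite) in tebufenozide-induced (100 nM) PC12 HTTQ103-GFP cells treated with compounds, in phenol red-free DMEM with equine and calf serum.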

Row | SMILES | Potency
1 | COc1ccc2c(c1)-c1c(ssc1=S)C(C)(C)N2 | inactive
2 | O=C(Nc1ccccc1)C1=C(O)CC(c2ccco2)CC1=Nc1ccccc1 (configuration not stated) | inactive
3 | NC(=O)c1sc2nc3c(c(-c4cccs4)c2c1N)CCCCC3 | inactive
4 | Cn1nnnc1Sc1ncnc2scc(-c3cccc([N+](=O)[O-])c3)c12 | 25.1 µM (active)
5 | COc1cccc(C(=O)Nc2ccc(F)c(F)c2F)c1 | inactive
6 | Fc1cccc(Cl)c1Cn1nnc2c(-n3ccnc3)ncnc21 | inactive
7 | COc1ccc(C(=O)C(CN2CCOCC2)c2ccccc2)cc1 (configuration not stated) | inactive
8 | C[C@]12CC[C@@H]3c4ccc(OC(=O)c5ccccc5)cc4CC[C@H]3[C@@H]1CC[C@@H]2O | inactive
9 | COc1ccc2cc3cc(C(=O)NCc4ccco4)oc3nc2c1 | inactive
10 | CC(=O)Nc1ccc(S(=O)(=O)N2CCSC2c2ccccc2)cc1 (configuration not stated) | inactive
11 | C=C(C)C(=O)OCCCCCCOc1ccc(C(=O)O)cc1 | inactive
12 | COc1cc(Cc2cnc(N)nc2N)cc(OC)c1OC | inactive
13 | O=c1oc2cc(O)ccc2s1 | inactive
14 | Cc1cc(C)nc(Sc2nc(C)nc3c2oc2ccccc23)n1 | inactive
15 | CCOC(=O)c1sc2nc(N3CCOCC3)c3c(c2c1N)CC(C)(C)N(C)C3 | inactive
16 | Cn1nnnc1Sc1ncnc2scc(-c3cccc(S(C)(=O)=O)c3)c12 | inactive

Row | SMILES | Potency
17 | CC(C(=O)O)c1ccc(N2Cc3ccccc3C2=O)cc1 (configuration not stated) | inactive
18 | Cc1ccccc1-c1csc2ncnc(Sc3nnnn3C)c12 | inactive
19 | C[C@@H]1CNCCN1S(=O)(=O)c1cccc2cnccc12 | inactive
20 | Cn1nnnc1Sc1ncnc2scc(-c3cc4ccccc4o3)c12 | inactive
21 | CCC(=O)OCCCCCCOc1ccc(C(=O)O)cc1 | inactive
22 | C#CCN(C)CCCOc1ccc(Cl)cc1Cl | inactive
23 | O=c1c2ccccc2nnn1CSc1ncnc2ccccc12 | inactive
24 | Cc1noc(C)c1COC(=O)Cc1ccc(Cl)cc1 | inactive
25 | Cn1nnnc1Sc1ncnc2scc(-c3ccc(N)cc3)c12 | inactive
26 | O=C(N/N=C/c1ccc(O)c(O)c1)c1ccc(CSc2cccc3cccnc23)cc1 | inactive
27 | CCN(CC)CCNc1ccc(CO)c2sc3ccccc3c(=O)c12 | inactive
28 | Cc1ccccc1N=C(N)Nc1ccccc1C | inactive
29 | O=[N+]([O-])c1ccc(O)c2ncccc12 | inactive
30 | CN(C)CCCSc1ccccc1NC(=O)/C=C\c1ccccc1 | inactive
31 | NC(=O)C1CCN(CCC(=O)Nc2ccc(Br)cc2)CC1 | inactive
32 | COc1ccc2cc3cc(C(=O)N4CCN(c5ccccc5)CC4)oc3nc2c1 | inactive
